KB-3-1 cytotox: KB-3-1 parental cell cytotoxicity. KB-3-1 viability, CellTiter-Glo ATP luminescence, 72 h. 400,000 tested, 1.4% active. Potency, µM (series often up to 46.1 µM), actives largely listed as cytotoxic; further: on the % scale 0 is the no-effect control and ±100 the full control effect; nearly all actives have a fitted effect of over 60% in size
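KB-3-1 parental drug-naive adenocarcinoma cells in DMEM/10% FBS, incubated 72 h at 37 C with pin-transferred compounds across a concentration series. Viability by CellTiter-Glo luminescence; concentration-response curves fitted after normalization.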
MCF10A rerep: induces DNA re-replication in MCF 10a normal breast cells | AID 624296 | 350,000 tested, 2.9% active | MCF 10A DNA re-replication, Hoechst nuclear intensity, 48 h | Potency, µM (highest dose often 46.1 µM), for the others: top-dose activity, positive = re-replication, usual class: activators; further: % of control where 0% means no effect; nearly all actives have a fitted effect of over 50% in size
ELG1 repair inh: ELG1-dependent DNA repair inhibition; HEK293T ELG1-luciferase reporter, luminescence, 16 h; DNA damage induced by 5-fluorouridine; Potency, µM (doses to about 46.1 µM), inactives show at the highest dose activity change, negative = inhibition, usual class: inhibitors; 330,000 tested, 2.3% active; AID 504467; further: on the % scale 0 is the no-effect control and ±100 the full control effect; nearly all actives have a fitted effect of over 55% in size
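Reporter activity after DNA damage by 5-fluorouridine is monitored. Compound-treated cells incubate 16 hr at 37 °C, then ONE-Glo is added for 30 min before luminescence reading.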
SW480 rereplic: induces DNA re-replication in SW480 colon adenocarcinoma cells. SW480 DNA re-replication, Hoechst DNA content imaging, 48 h. Potency, µM (highest dose often 46.1 µM), without a hit: at the top dose re-replication activation, hits mostly activators. 340,000 tested, 1.8% active; further: % of control where 0% means no effect; nearly all actives have a fitted effect of over 55% in size
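Image-based DNA-content assay: after two days of treatment, nuclei were labelled with the DNA dye Hoechst and imaged, and hits were compounds raising the count of nuclei showing high fluorescence intensity.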
KB-V1 MDR tox: kills drug-selected multidrug resistant KB-V1 cells; KB-V1 MDR cells viability, CellTiter-Glo, 72 h; Potency, µM (series often up to 46.1 µM), hits mostly cytotoxic; 400,000 tested, 3.4% active; AID 1347076; further: on the % scale 0 is the no-effect control and ±100 the full control effect; nearly all actives have a fitted effect of over 60% in size
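KB-V1 MDR subline cells in DMEM (phenol-red free, 10% FBS) exposed to compounds in qHTS concentration series for 72 h at 37 degrees C. Viability read by CellTiter-Glo luminescence; concentration-effect curves fitted after normalization and correction.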
Starred values were filed as active, the others as inactive; i = inactive; ? = inconclusive; nt = no result given; ! = repeats disagree. Sampled rows, rich in hits. Any-hit rate of the full collection: about 8.1%. The call rests on the fitted dose curve; in most records, active means well fitted curve in the direction sought with a large enough effect; inconclusive means small, poorly fitted or top-dose-only effect, or another doubt; inactive means no such curve, though single readings can be large; an effect the other way counts as inactive or inconclusive. Potency means the concentration at half of the fitted maximal effect.

SMILES | KB-3-1 cytotox | MCF10A rerep | ELG1 repair inh | SW480 rereplic | KB-V1 MDR tox
Cc1ccccc1-n1c(SCC(=O)NCc2cccs2)nc2ccccc2c1=O | i | 3.1% | 0.8% | 10.1% | 5.8µM*
Cc1ccc(C(=O)Cn2ncsc2=N)cc1 | i | -0.7% | ? | -0.4% | i
Cc1nc(/C(N)=N/OC(=O)c2ccccc2Cl)c(C(F)(F)F)o1 | i | 0.3% | ? | 1.1% | i
O=C1C=CC(=O)c2c(O)c(N3CCN(CCO)CC3)c(Cl)c(O)c21 | 5.17µM* | 0.2% | nt | 0.651µM* | ?
Cc1ccc(-n2nc(C)c3c(C)c(CCC(=O)NCCCOC(C)C)c(C)nc32)cc1 | i | 25.6% | -4.6% | -6.2% | i
COc1cc(CCC(=O)N2CCN(S(=O)(=O)c3ccc(C)cc3)CC2)cc(OC)c1OC | i | ? | -10.0% | -0.5% | i
O=C(NCCCSc1ccccc1)c1cc(Br)ccc1O | i | ? | -1.0% | 17.9% | i
CCc1ccc(C(=O)CN2C(=O)NC(C)(c3ccc(C)cc3)C2=O)cc1 (stereo unspecified) | i | -2.9% | 1.9% | -65.0% | i
Cc1ccc(SCC(=O)Nc2cccc(-c3nc4cc(Cl)ccc4o3)c2C)cc1 | i | nt | nt | nt | i
CCCNc1nc(-c2ccccc2)c(C(=O)OCC)cc1C#N | ? | 11.6µM* | -12.9% | 16.4µM* | i
O=C(CCC(=O)NC1CCCCCCC1)Nc1nnc(C(F)(F)F)s1 | i | 1.1% | -4.5% | -4.2% | i
N#Cc1c(C(F)(F)F)cc(-c2cccs2)nc1SC(C(=O)O)c1ccccc1 (stereo unspecified) | i | 20.6µM* | nt | -14.3% | i
Cc1cccc(N2CCN(C(=O)CN3C(=O)NC4(CCCCCC4)C3=O)CC2)c1C | i | ? | 5.3% | -5.9% | i
Cc1cc(=O)[nH]c2c1c(C)nn2C(C)(C)C | ? | 0.9% | 10.9% | -1.6% | i
COc1ccc(N2C(=O)CC(NNC(=O)c3cc(C)oc3C)C2=O)cc1 (stereo unspecified) | i | 2.59µM* | -8.5% | 5.6% | i
COc1ccc(N(CC(=O)Nc2ccccc2Cl)S(=O)(=O)c2ccc(C)cc2)cc1OC | i | ? | -22.9% | 3.26µM* | i
Cc1ccc(S(=O)(=O)N(CC2CO2)c2cccc([N+](=O)[O-])c2)cc1 (stereo unspecified) | ? | ? | ? | 18.4µM* | i
CCCCc1nnc(NC(=O)C23CC4CC(CC(NC(C)=O)(C4)C2)C3)s1 | i | 1.0% | 3.5% | -1.7% | i
Cc1ccc(-c2cc(C(=O)NCC(c3ccccc3)N(C)C)c3ccccc3n2)o1 (stereo unspecified) | i | ? | -26.1% | 25.9µM* | i
COc1cccc(N/C(N)=N/c2nc(CSc3ccccn3)cc(=O)[nH]2)c1 | nt | nt | -11.4% | nt | nt
O=C(NC12CC3CC(CC(C3)C1)C2)c1ccc(N2CCNCC2)c([N+](=O)[O-])c1 | 18.4µM* | 9.9% | 8.7% | ? | 23.1µM*
Cc1ccc(C(=O)Nc2ccc(NC(=O)c3ccco3)c(C)c2)cc1 | i | -14.2% | ? | -7.6% | ?
COc1cccc(-c2nc(NCc3ccccc3)c3ccccc3n2)c1O | i | 28.5% | 1.9% | -46.1% | i
COc1ccc(C2=NOC(C(=O)NCc3cccs3)C2)cc1OC (stereo unspecified) | 4.61µM* | 1.16µM* | ? | 5.17µM* | 5.17µM*
COc1cccc(N2CCN(CC(=O)Nc3ccc(S(=O)(=O)N4CCCCCC4)cc3)CC2)c1 | i | 12.3% | ? | 3.5% | 20.6µM*
SMILES | KB-3-1 cytotox | MCF10A rerep | ELG1 repair inh | SW480 rereplic | KB-V1 MDR tox
Clc1ccc2nc(-c3ccccc3)cn2c1 | i | 6.9% | ? | -3.2% | i
CCCCNc1nc2ccccc2n1CC(=O)N1CCc2ccccc2C1 | i | -2.1% | ? | 0.3% | 10.3µM*
O=C(CNc1cccc(S(=O)(=O)N2CCOCC2)c1)Nc1cccc(Br)c1 | ? | 11.7% | ? | 0.3% | ?
Cc1ccc(C(=O)N2CCN(c3ncccn3)CC2)cc1S(=O)(=O)N1CCCCC1 | i | -1.3% | 8.8% | -5.7% | 23.1µM*
COC(=O)[C@@]12OC[C@]34[C@H]([C@@H](O)[C@@H]1O)[C@@]1(C)C(=O)C(O[C@@H]5OC(CO)[C@@H](O)[C@@H](O)[C@@H]5O)=C[C@@H](C)[C@@H]1C[C@H]3OC(=O)[C@H](OC(=O)/C=C(\C)C(C)(C)OC(C)=O)[C@@H]24 (stereo partly specified) | ? | 22.6% | 6.51µM* | -5.5% | i
CN(C)C(=O)c1ccc(NC(=O)c2cncc(Br)c2)cc1 | i | 3.9% | ? | -2.2% | i
O=C(c1ccc(Cl)c(S(=O)(=O)N2CCCC2)c1)N1CCN(c2ccccc2)CC1 | i | -27.4% | 16.4µM* | -2.8% | ?
Cc1ccc(Nc2nc(N)nc(CN3CCN(C)CC3)n2)cc1C | nt | nt | 12.4% | nt | nt
O=C(CCSc1ccccc1)Nc1ncccn1 | i | 20.6µM* | 18.9% | 23.0% | i
Cc1cc(N2CCCC2)nc2ccc(NC(=S)NCCCOC(C)C)cc12 | i | ? | 2.8% | ? | i
CSCCC(NS(=O)(=O)c1ccccc1F)C(=O)N1CCCCCC1 (stereo unspecified) | i | 1.1% | 9.6% | -9.7% | i
CN(C)C=Nc1nonc1-c1ccc(Cl)cc1 | i | -1.5% | -9.8% | -7.8% | i
O=[N+]([O-])c1ccc(NN=Cc2ccccc2)nc1 | i | -1.3% | nt | ? | i
CN(C)CCNC(=O)/C(=C/c1ccc(-c2ccc(Cl)cc2Cl)o1)NC(=O)c1ccccc1 | ? | 7.31µM* | 6.5% | ? | ?
Cc1cccc(NC(=O)/C(C#N)=C/c2cccc([N+](=O)[O-])c2)n1 | i | 20.6µM* | 1.6% | ? | i
CN1C(=O)C(C)(C)c2cc(S(=O)(=O)N(C)Cc3ccccc3)ccc21 | i | 5.4% | 14.8% | -7.4% | i
CCn1c(SCc2nc(N)nc(N3CCCCC3)n2)nc2c1c(=O)n(C)c(=O)n2C | i | 3.9% | ? | -2.5% | i
CCOc1cc(/C=C2\COc3ccccc3C2=O)ccc1OCC(=O)N(C)C | i | 14.6µM* | ? | 14.6µM* | ?
CC(NC(=O)c1cc2sccc2n1C)c1ccc2c(c1)OCCO2 (stereo unspecified) | ? | ? | 6.7% | -4.2% | 20.6µM*
COC(=O)c1ccc(CN(c2ccccn2)S(=O)(=O)c2ccccc2)cc1 | i | 16.9% | 2.1% | -3.4% | i
